In the library only some 2.8% were active in any assay of this set; here they are far more common.
Peg3 prom inh: inhibitors of Peg3 promoter; HeLa PEG-Prom luciferase reporter, luminescence, overnight; inhibition, % at 20 µM; hit rate 1.7% among 360,000;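 active means inhibition of at least 50% at 20 µM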
HIF-2a block: blocks HIF-2a reporter activity; 786-0 RCC cells HIF-2a reporter, luciferase luminescence, overnight; inhibition, % at 18.8 µM; hit rate 0.72% among 360,000;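 active means inhibition of the luminescence signal of 40% or more relative to plate controls, in a single-dose primary screen at 18.75 µM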
KKLEB tox: counter-screen for CF NF-kB inhibitors: cytotoxicity; KKLEB CF airway cells viability, ATPlite luminescence, overnight; hits give low values; cells stimulated with P. aeruginosa culture filtrate; activity change (cytotoxicity), % at 5 µM; hit rate 0.36% among 360,000; AID 602141;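 active means corrected activity change at or below -50% at 5 µM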
TRPM1 prom inh: reduces MITF-dependent TRPM1 promoter luciferase signal; hit rate 0.83% among 330,000; SK-MEL-5 TRPM1 promoter luciferase, 24 h; inhibition, % at 12.5 µM;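 active means mean inhibition across replicates of 60% or more, whatever share of single replicates reaches that level; inconclusive means some that reach 60%, reason not given; inactive means mean inhibition across replicates below 60%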
Beta2AR agonist: agonists of human beta-2 adrenergic receptor inducing internalization | Am2.2-beta2AR cells, FAP receptor internalization, flow cytometry | P07550 | hit rate 0.43% among 340,000 | AID 504454 | response, % (no concentration beside the values);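 active means response above a set limit, near 3 SD of response in nonfluorescent compounds, cut at about 42% in these data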
Target sequence (P07550 whole entry, looked up): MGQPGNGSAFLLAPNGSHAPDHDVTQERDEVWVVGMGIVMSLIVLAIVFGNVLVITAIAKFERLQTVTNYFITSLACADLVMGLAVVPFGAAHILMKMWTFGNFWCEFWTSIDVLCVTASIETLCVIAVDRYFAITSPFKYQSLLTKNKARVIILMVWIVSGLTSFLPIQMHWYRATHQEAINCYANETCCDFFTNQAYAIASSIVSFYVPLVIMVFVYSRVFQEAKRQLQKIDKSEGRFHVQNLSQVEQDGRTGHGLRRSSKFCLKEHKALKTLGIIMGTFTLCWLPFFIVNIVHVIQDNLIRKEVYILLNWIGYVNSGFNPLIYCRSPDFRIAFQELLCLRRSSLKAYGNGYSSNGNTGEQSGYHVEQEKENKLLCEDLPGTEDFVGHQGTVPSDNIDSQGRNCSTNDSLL
CF NFkB block: cystic fibrosis NF-kB activation inhibition | KKLEB NF-kB-GFP reporter, PAF-induced, GFP fluorescence overnight | inhibition, % at 5 µM | hit rate 0.86% among 360,000;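 active means at least 50% inhibition at 5 µM, scaled per plate between neutral and stimulator controls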;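 further: PAF is a Pseudomonas aeruginosa culture filtrate used as stimulus; plate controls were PAF-stimulated DMSO wells for no effect and unstimulated DMSO wells for full effect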
Active calls of the source: *; ? = inconclusive; / = no result given.

SMILES | Peg3 prom inh | HIF-2a block | KKLEB tox | TRPM1 prom inh | Beta2AR agonist | CF NFkB block
CC1(C(=O)NS(=O)(=O)c2cccc(Cl)c2)CCN1C(=O)CCc1cccs1 (stereo unspecified) | -4 | 4 | 3 | / | / | 7
CCCCCCc1cc2cc(C(=O)NC)c(=N)oc2cc1O | 16 | -13 | 4 | -3 | -91 | 17
CC1(C(=O)Nc2ccc3nc[nH]c3c2)CCN1C(=O)CCc1ccccc1 (stereo unspecified) | 10 | 11 | 16 | / | / | -26
CCN(CC)CCNC(=O)CCc1c(C)nc2c(c(C)nn2-c2ccc(C)cc2)c1C | 73* | 28 | -11 | 2 | 4 | 17
Fc1ccccc1NC(=S)N1CCN(C/C=C/c2ccccc2)CC1 | 2 | 9 | 0 | 11 | 56* | 13
COc1ccc2cc3cc(C(=O)Nc4ccccc4N4CCN(C)CC4)oc3nc2c1 | 115* | 55* | -22 | 66* | 19 | 12
CCCCCCCCCc1conc1C(=O)/C=C/c1oc2c(c1C)CCC(C)C2 (stereo unspecified) | / | 5 | / | / | / | /
Clc1ccc(-n2cnc3c(Cl)ncnc32)cc1Cl | 74* | 0 | -8 | 5 | 19 | -3
CC1(C(=O)NS(=O)(=O)c2cccc(Cl)c2)CCN1C(=O)CC1CCCC1 (stereo unspecified) | -21 | -11 | -2 | / | / | 11
Cc1cc(C2=NNC(=NC3CC3)SC2)c(C)n1-c1ccccc1 | 103* | 91* | -14 | 100* | 1 | -10
CCN(CC)CCNC(=O)C1CCN(S(=O)(=O)c2c(C)noc2/C=C/c2ccccc2F)CC1 | 25 | 1 | -1 | 77* | -2 | 2
COCCNC(=O)C1CCCN(C(=O)c2ccc(OC)c(F)c2)CC1 (stereo unspecified) | -5 | -8 | -6 | / | / | 0
C[C@@H]1NC(=O)N[C@@H]1CCCCCC(=O)O | 12 | 6 | -64* | -6 | -7 | -11
CCOC(=O)C(C)(C)N(Cc1cccc(C)c1)S(=O)(=O)c1cccc([N+](=O)[O-])c1 | 11 | 12 | -7 | -14 | -9 | 14
Cc1ccc(-c2csc(/C(C#N)=C/Nc3ccc4c(c3)OCCO4)n2)cc1 | 31 | -5 | -66* | 8 | 2 | 68*
COC1=C(C)C(=O)C2=C(C1=O)C1C3CC4=C(C(=O)C(OC)=C(C)C4=O)C(CNC(=O)C(C)=O)N3C(C#N)C(C2)N1C (stereo unspecified) | 101* | 78* | -44 | 114* | -6 | 81*
CC1(C)Cc2c(sc(NC(=O)c3ccc(C(=O)c4ccccc4)cc3)c2C(N)=O)C(C)(C)N1 | 83* | 25 | -33 | 39 | 26 | 45
CC(C)(C)c1ccc(S(=O)(=O)NC(=O)C2(C)CCN2C(=O)Cc2cccs2)cc1 (stereo unspecified) | -7 | -1 | 5 | / | / | 2
NC(=O)c1cccc2ccccc12 | 20 | 15 | -3 | -6 | -2 | -7
Nc1nc2c(ncn2[C@@H]2O[C@H](CNCc3ccc(Oc4cc(-n5cccn5)ncn4)cc3)[C@@H](O)[C@H]2O)c(=O)[nH]1 | -5 | 0 | -13 | / | / | 9
CC12CCC(=O)C=C1CCC1C2CCC2(C)C(C(=O)CO)CC(O)C12 (stereo unspecified) | 8 | 13 | -7 | -5 | 17 | 2
COc1ccc2nc(NN=C(C)c3ccccn3)cc(C)c2c1 | -22 | -359 | -20 | 77* | 20 | 22
O=C1C(=O)c2ccccc2C(O)=C1c1ccccc1F | 8 | 12 | 11 | 10 | -8 | -11
COC(=O)N1C(=O)[C@](c2ccc(Cl)cc2)(C(C)C)N1C(=O)OC | 31 | 23 | -14 | 19 | 13 | 66*
COC(=O)c1cn(C(=O)/C=C/c2ccc(OC)c(OC)c2)c2ccccc12 | 82* | -86 | -16 | -20 | 1 | 12
SMILES | Peg3 prom inh | HIF-2a block | KKLEB tox | TRPM1 prom inh | Beta2AR agonist | CF NFkB block
COC(=O)c1c(NC(=O)c2ccc(OC(C)C)cc2)sc2c1CC(C)(C)NC2(C)C | 98* | -7 | -14 | 7 | 38 | 22
Cc1cc(C(=O)N2CCN(C(c3ccccc3)c3ccccc3)CC2)no1 | 15 | 10 | 7 | -3 | -19 | 9
Cc1cc(Br)c2c(c1)/C(=C/C(=O)c1cccs1)C(=O)N2 | 69* | 24 | -1 | 51 | 3 | 33
N#Cc1nc(Nc2cccc(Cl)c2)c2ncn(C3CCCC3)c2n1 | -181 | -150 | -54* | -13 | 8 | 51*
Cc1c(-c2ccccc2)nc(N)c(C#N)c1-c1cccnc1 | 23 | 22 | -16 | 11 | 0 | 22
Cc1cc(N2CCN(C)CC2)nc2ccc(NC(=S)N3CCN(c4ccc(F)cc4)CC3)cc12 | 66* | 19 | -1 | 22 | 8 | -4
Cc1ccc(NS(=O)(=O)c2cc(-c3n[nH]c(=O)c4ccccc34)ccc2C)cc1 | 62* | 26 | -21 | 6 | 1 | 18
CCCCN(C)CCCNC(=O)c1cc(-c2cccnc2)nc2ccccc12 | 4 | 7 | 1 | -3 | -9 | 7
CCOC1=C2[C@H](c3ccccc3)N(S(=O)(=O)c3ccc(C)cc3)C(C(C)(C)C)[C@H]2C(C#N)(C#N)C(C#N)(C#N)C1 (stereo partly specified) | 78* | 49* | -28 | / | / | 67*
O=C(Nc1ccc(-c2nc3cc(NC(=O)c4cccs4)ccc3o2)cc1)c1cccs1 | 50 | 9 | 7 | 73* | 2 | 8
C/C(=N\NC(=O)COc1ccccc1-c1ccccc1)c1cccnc1 | 29 | 7 | -6 | -2 | -5 | -6
O=C(CCC(=O)Nc1ccc(Cl)cc1Cl)N/N=C/c1ccc([N+](=O)[O-])o1 | 57* | -28 | 8 | / | / | -14
CCOc1cccc2cc(C(=O)N3CC(C)OC(C)C3)c(=O)oc12 (stereo unspecified) | 53* | 21 | -12 | 8 | -4 | 3
CCn1c2ccccc2c2cc(/C=N/n3cnnc3)ccc21 | 38 | 23 | -26 | -5 | -12 | -13
CN1CCN(C(c2ccc(Cl)cc2)c2cc(Cl)c3cccnc3c2O)CC1 (stereo unspecified) | 65* | 50* | -42 | 43 | 25 | 38
O=S(=O)(Nc1ccc(Br)cc1)c1cccc2nonc12 | 19 | 19 | -17 | -2 | 7 | -5
O=C(COc1ccccc1-c1ccccc1)N/N=C/c1ccc2ccccc2c1 | 32 | 21 | -39 | 29 | 28 | 62*
CCCn1nnc(NC(=S)NC(=O)/C=C/c2ccc(Cl)cc2)n1 | 13 | 13 | -2 | -9 | 0 | 11
CCN(CC)C(=O)[C@H]1C[C@H](CC(=O)NCCCN(C)C)C(=O)N2CCc3c([nH]c4cc(-c5ccco5)ccc34)[C@]12C | 22 | -32 | -1 | -9 | 8 | 6
COC(=O)c1ccc2nc(-c3ccc(OC)c(OC)c3)c(Cc3cccc(F)c3)n2c1 | / | -3 | / | / | / | /
Cc1ccc(C)c(NC(=O)C(Sc2nncn2C)c2ccccc2)c1 (stereo unspecified) | 4 | 15 | 8 | -3 | 3 | 1

Screens (PubChem)
